Measured values reported in PubChem BioAssay.

The molecules below were run against Neurogenic locus notch homolog protein 2 (Homo sapiens) (UniProt Q04721) (assay: Notch2 binders on small-molecule microarrays, primary screen, biochemical, small-molecule microarray, 635 nm fluorescence, stem cell growth factors (AID 1073)). Settings: Notch2 binding, higher = more signal.
Chain of Neurogenic locus notch homolog protein 2 (Homo sapiens) (Q04721 whole entry, looked up): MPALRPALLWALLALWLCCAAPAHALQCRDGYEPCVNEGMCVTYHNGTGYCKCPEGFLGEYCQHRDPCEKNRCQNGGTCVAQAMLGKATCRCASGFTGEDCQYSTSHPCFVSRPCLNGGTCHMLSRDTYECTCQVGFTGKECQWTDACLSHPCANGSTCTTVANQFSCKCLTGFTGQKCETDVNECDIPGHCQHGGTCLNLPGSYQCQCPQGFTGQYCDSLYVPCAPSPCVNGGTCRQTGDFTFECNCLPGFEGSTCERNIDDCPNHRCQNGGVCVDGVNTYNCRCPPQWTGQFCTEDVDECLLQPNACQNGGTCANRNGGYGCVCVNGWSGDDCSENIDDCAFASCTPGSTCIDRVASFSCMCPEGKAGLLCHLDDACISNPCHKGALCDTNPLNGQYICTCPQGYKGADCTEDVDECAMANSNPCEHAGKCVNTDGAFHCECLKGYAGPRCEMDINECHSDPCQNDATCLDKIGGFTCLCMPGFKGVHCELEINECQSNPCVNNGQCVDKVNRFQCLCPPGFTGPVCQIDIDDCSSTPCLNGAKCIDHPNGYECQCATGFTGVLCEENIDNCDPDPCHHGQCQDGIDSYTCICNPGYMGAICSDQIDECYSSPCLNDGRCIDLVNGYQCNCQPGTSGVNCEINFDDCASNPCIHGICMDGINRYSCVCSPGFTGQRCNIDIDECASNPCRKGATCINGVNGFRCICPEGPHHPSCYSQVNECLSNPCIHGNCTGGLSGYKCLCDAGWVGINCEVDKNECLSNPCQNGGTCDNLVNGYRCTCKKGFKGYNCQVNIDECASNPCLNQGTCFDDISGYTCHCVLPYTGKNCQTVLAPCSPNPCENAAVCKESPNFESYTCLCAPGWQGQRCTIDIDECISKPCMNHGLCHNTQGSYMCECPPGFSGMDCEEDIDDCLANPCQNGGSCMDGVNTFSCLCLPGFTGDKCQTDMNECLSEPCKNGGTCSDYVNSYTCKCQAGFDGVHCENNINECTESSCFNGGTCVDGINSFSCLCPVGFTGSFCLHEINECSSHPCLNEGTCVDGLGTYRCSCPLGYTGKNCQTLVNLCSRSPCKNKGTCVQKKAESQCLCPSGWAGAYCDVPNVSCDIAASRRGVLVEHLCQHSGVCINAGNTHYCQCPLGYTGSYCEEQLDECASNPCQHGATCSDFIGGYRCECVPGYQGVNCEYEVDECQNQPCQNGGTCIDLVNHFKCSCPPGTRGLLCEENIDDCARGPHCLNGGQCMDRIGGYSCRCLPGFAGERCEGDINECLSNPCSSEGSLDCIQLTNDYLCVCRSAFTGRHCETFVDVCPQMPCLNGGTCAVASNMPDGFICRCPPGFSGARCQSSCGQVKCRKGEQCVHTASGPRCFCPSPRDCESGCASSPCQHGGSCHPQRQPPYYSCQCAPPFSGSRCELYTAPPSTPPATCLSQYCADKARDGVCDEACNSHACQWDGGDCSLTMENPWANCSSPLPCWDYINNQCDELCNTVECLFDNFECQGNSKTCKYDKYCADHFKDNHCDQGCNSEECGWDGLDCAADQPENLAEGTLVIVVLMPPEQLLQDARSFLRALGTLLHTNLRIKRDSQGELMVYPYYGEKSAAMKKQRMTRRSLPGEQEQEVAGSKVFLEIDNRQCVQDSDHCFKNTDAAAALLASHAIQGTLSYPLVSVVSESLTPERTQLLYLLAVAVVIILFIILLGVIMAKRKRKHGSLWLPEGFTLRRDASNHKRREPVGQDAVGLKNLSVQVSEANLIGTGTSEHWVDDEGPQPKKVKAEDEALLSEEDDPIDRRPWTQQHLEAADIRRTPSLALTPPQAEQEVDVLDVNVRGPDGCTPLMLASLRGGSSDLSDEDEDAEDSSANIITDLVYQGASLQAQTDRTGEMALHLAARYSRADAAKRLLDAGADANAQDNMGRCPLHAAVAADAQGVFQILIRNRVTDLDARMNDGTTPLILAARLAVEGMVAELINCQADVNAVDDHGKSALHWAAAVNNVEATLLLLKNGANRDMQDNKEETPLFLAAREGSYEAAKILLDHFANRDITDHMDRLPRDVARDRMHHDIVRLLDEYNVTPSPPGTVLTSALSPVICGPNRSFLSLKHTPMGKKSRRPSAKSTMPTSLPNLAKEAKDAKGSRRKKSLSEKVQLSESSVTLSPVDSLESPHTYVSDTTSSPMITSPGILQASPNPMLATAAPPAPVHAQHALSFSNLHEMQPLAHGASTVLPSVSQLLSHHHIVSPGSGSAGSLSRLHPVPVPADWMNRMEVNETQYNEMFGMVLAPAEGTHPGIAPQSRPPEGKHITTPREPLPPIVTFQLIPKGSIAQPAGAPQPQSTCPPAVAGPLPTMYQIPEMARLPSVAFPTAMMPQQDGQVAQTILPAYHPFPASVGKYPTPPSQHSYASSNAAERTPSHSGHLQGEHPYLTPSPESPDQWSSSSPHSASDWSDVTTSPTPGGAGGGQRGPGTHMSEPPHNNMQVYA

SMILES	composite z-score
O=C1c2ccccc2[C@](Cc2ccccc2I)(C(=O)O)[C@H](c2ccc(CO)cc2)N1Cc1ccccc1C(F)(F)F	0.304
C=CCN1C(=O)[C@@]2(O[C@@H](CCO)[C@H]([Si](C)(C)c3ccc(OC)cc3)[C@H]2C)c2cc(NC(C)=O)ccc21	1.07
O=C1O[C@@H](c2ccccc2)[C@@H](c2ccccc2)N2[C@@H](c3ccc(O)cc3)[C@]3(C(=O)Nc4ccccc43)[C@@H](C(=O)NC[C@H](O)c3ccccc3)[C@H]12	0.135
C=C(CCCC)C(=O)CC[C@@H](OC(=O)c1ccccc1-c1ccccc1C(=O)O)c1ccc(CO)o1	0.629
COCCOC(=O)N1C(=O)[C@@]2(c3cc(C#CCCO)ccc31)[C@H](c1ccc(O)cc1)N1[C@H](c3ccccc3)[C@H](c3ccccc3)OC(=O)[C@H]1[C@@H]2C(=O)N1CCCCCCC1	1.33
O=C(NCC(O)CO)[C@]1(CCS(=O)(=O)c2ccccc2)N=C(c2ccc(OCCCO)cc2)O[C@@H]1c1ccccc1 (stereo partly drawn)	0.158
CC(C)NC(=O)[C@@H]1c2ccccc2C(=O)N(C2CCCCC2)[C@H]1c1ccc(CO)cc1	0.851
CCOC(=O)C=Cc1cccc(OC)c1O	-1.37
NC(=O)NCC#Cc1ccc2c(c1)[C@]1(C(=O)N2)[C@H](C(=O)NC[C@H](O)c2ccccc2)[C@H]2C(=O)O[C@H](c3ccccc3)[C@H](c3ccccc3)N2[C@@H]1c1ccccc1OCCO	-0.686
CN1C(=O)C2C(C1=O)C1C=C(c3ccc(CO)cc3)C2C(C2CC2)N1Cc1cc2c(cc1Br)OCO2 (stereo not drawn)	1.61
O=C1OCCC/C=C\[C@H]2OC34C=CCN(Cn5nnc6ccccc65)C(=O)[C@H]3N(CCCO)C(=O)[C@@H]4C12 (stereo partly drawn)	-0.936
CC(C)N1C(=O)c2ccccc2[C@](C)(C(=O)NC2CC2)[C@@H]1c1ccc(CO)cc1	0.38
O=C1C2C=CC(C(O)CCc3ccccc3)N(Nc3ccccc3)C2C(=O)N1c1ccccc1 (stereo not drawn)	1.61
O=C1O[C@H](c2ccccc2)[C@H](c2ccccc2)N2[C@H]1[C@@H](C(=O)N1CCCCCCC1)[C@]1(C(=O)Nc3ccc(C#CC4=CCCCC4)cc31)[C@H]2c1ccc(O)cc1	1.84
CC(C)OC(=O)C1=CCC(c2cccc(Cl)c2)O1 (stereo not drawn)	-1.12
C=CCN1C(=O)[C@@]2(O[C@@H](CCO)[C@H]([Si](C)(C)c3ccc(OC)cc3)[C@H]2C)c2cc(N3C(=O)COc4ccccc43)ccc21	0.227
C=CCC(OC(C)=O)[C@@H]1[C@@H](N(Cc2ccc(-c3ccccc3)cc2)C(=O)c2ccc(C)cc2)c2cc(OCCCO)ccc2N1C(=O)c1ccc2ccccc2n1 (stereo partly drawn)	0.0291
COCCOC(=O)N1C(=O)[C@@]2(c3cc(C#CC4=CCCCC4)ccc31)[C@H](c1ccc(OCCO)cc1)N1[C@H](c3ccccc3)[C@H](c3ccccc3)OC(=O)[C@H]1[C@@H]2C(=O)Nc1nc2ccccc2s1	1.4
O=[N+]([O-])c1ccc(C[n+]2ccc(CCCO)cc2)o1	1.53
C=C(C)[C@@H]1CC=C(C(O)C2C=CC3C(=O)N(Cc4ccccc4)C(=O)C3N2n2cnnc2)CC1 (stereo partly drawn)	-0.274
CCCNC(=O)[C@@]1(C)c2ccccc2C(=O)N(Cc2cc(F)cc(C(F)(F)F)c2)[C@H]1c1ccc(CO)cc1	-0.639
CO[C@H]1O[C@H](CO)[C@@H](OC(=O)Nc2cccc(F)c2)[C@H](OC(=O)Nc2ccccc2-c2ccccc2)[C@@H]1OC(=O)Nc1ccccc1-c1ccccc1	1.65
CCOC(=O)N1C(c2ccc(OCCCO)cc2)=NC(C(=O)OC)N1C(=O)OCC (stereo not drawn)	1.17
COCCCNC(=O)[C@@]1(Cc2ccccc2I)c2ccccc2C(=O)N(Cc2ccccc2)[C@H]1c1ccc(CO)cc1	-1.61
COc1ccc(C#Cc2ccc3c(c2)[C@]2(C(=O)N3)[C@H](C(=O)N3CCN(c4ncccn4)CC3)[C@H]3C(=O)O[C@H](c4ccccc4)[C@H](c4ccccc4)N3[C@@H]2c2ccc(O)cc2)cc1	0.871
CN(C)CCCC[C@@H]1NC(=O)[C@@H]2C[C@H](C(=O)NCc3ccc(F)cc3)[C@H](c3cccc(OCCO)c3)N2C1=O	-0.252
O=C1O[C@@H](c2ccccc2)[C@@H](c2ccccc2)N2[C@@H](c3ccc(O)cc3)[C@]3(C(=O)Nc4ccc(C#CCCO)cc43)[C@@H](C(=O)O)[C@H]12	0.725
CC(C)NC(=O)[C@@]1(c2ccc([N+](=O)[O-])cc2)CC(=O)N(C(C)C)[C@@H]1c1ccc(CO)cc1	-0.999
